In all, about 110,000 compounds were measured (“z-score”: median about -0.1, highest 2% from about 2 on). This is one part of a sample in which the highest values are shown more often than they occur. Active and inactive are the calls of the source.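 How the source made its calls: active means z-score in the third read window above 3 or below -3; inactive means the rest.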
Each compound was assayed against Metabotropic glutamate receptor 8 (Rattus norvegicus) (UniProt P70579) (assay: rat mGluR8 modulators via GIRK flux, primary screen, cell-based, thallium flux, HTS (AID 488969)). Settings: HEK293 rat mGluR8, GIRK (G protein-gated inwardly rectifying potassium channel) thallium flux, FluoZin2; at 10 µM; stronger effect = higher value; submaximal glutamate (EC20) added with thallium.
Metabotropic glutamate receptor 8 (Rattus norvegicus), sequence (P70579 whole entry, looked up): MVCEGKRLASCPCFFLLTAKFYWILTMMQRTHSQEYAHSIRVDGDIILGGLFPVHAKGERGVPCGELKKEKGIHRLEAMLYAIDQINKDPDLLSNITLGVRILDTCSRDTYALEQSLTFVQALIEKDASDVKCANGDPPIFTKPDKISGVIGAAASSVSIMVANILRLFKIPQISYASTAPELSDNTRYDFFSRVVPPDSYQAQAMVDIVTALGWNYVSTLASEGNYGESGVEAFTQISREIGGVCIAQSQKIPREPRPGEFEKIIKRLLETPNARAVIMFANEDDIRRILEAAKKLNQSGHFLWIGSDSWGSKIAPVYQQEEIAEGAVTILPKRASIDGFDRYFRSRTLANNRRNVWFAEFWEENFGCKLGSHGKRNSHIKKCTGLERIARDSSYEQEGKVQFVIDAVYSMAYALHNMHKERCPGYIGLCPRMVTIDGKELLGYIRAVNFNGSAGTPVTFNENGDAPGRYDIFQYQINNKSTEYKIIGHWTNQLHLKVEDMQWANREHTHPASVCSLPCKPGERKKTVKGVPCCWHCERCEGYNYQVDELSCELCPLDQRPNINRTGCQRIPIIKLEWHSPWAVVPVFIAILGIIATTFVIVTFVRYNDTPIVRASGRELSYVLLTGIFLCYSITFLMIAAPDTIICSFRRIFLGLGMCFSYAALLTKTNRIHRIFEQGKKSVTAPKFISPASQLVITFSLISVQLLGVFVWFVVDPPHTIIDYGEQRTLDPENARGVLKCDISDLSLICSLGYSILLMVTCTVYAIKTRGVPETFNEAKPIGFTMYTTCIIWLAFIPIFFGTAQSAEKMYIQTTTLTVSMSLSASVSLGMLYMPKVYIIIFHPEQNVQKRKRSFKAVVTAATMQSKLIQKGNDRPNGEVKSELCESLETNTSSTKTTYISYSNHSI
`Cc1sc2ncnc(NCc3ccco3)c2c1C` was tested, and the z-score was -0.47. With `CCOC(=O)C(C)n1cnc2c1c(=O)[nH]c(=O)n2C` (stereo not drawn) the z-score was -0.374. With `CC(=O)Nc1ccccc1Nc1cc(C#N)c(C#N)cc1[N+](=O)[O-]` the z-score was -0.00232. With `CC(C)CCn1c(SCC#N)nc2c(sc3ccccc32)c1=O` the z-score was 5.93 (active). Work on `O=C(NCC1CCCO1)C(c1cccs1)N(C(=O)c1ccc(-c2ccccc2)[nH]1)C1CCCC1` (stereo not drawn) yielded a z-score of -0.0712. `CN1CCC(N(C)C(=S)Nc2ccc(SC(F)F)cc2)CC1` was tested, and the z-score was -0.0288. `Cc1ccc(-c2nnc(CSc3nc(C(C)C)nc4sc(C)c(C)c34)o2)cc1` showed a z-score of 1.42. `COc1ccc(CCNC(=O)c2nonc2N)cc1` gave a z-score of -0.242. `CN(C(=O)CSc1nc2ccccc2n1CCc1ccccc1)C1CCS(=O)(=O)C1` (stereo not drawn) was tested, and the z-score was 0.483. `Cc1ccccc1NC(=O)c1nc[nH]c1C(=O)NCc1ccccc1` gave a z-score of 2.57. With `CCOC(=O)c1c(CN2CCN(Cc3ccccc3)CC2)n(C)c2cc(Br)c(OC)cc12` the z-score was 0.132. In the case of `CCOc1ccc2nc(/N=C/c3nc(-c4ccc(Br)cc4)oc3O)sc2c1`, the z-score is reported as 0.754. In the case of `CSc1nc2ccccc2cc1/C=C(\C#N)c1ccccc1`, the z-score is reported as 0.0152. `O=C1CC(N2CCC(O)(c3ccc(Cl)cc3)CC2)C(=O)N1` (stereo not drawn) gave a z-score of 0.198. `O=C(NCC(=O)N(Cc1cccs1)C(C(=O)NC1CCCCC1)c1ccco1)c1ccco1` (stereo not drawn) showed a z-score of 2.96. For `COc1ccc(S(=O)(=O)N2CCN(C3Cc4ccccc4C3)CC2)cc1`, the z-score was -0.439. For `CS(=O)(=O)c1ccc(Cl)c(NC(=O)c2cccc(Br)c2)c1`, the z-score was -0.236. Work on `CC(=O)N1C(=O)c2cccc3cccc(c23)C(=O)N1C(C)=O` yielded a z-score of 0.73. For `O=C(NC(=S)N1CCN(c2ccc(F)cc2)CC1)C12CC3CC(CC(C3)C1)C2`, the z-score was 2.89. In the case of `Cc1nn(C)cc1CNC(=O)Nc1ccc(Br)cc1Cl`, the z-score is reported as -0.126. Compound `Cc1cc(Nc2ccccc2)n(C(=O)c2ccc(Cl)cc2)n1` has a z-score of 0.82. Compound `CCOc1cc(C(=S)N2CCOCC2)ccc1OS(=O)(=O)c1ccccc1` has a z-score of -0.19. Work on `Cc1cccc(C(=O)NCCc2nnc(SCC(=O)Nc3nc(C)cs3)n2C)c1` yielded a z-score of 2.62. In the case of `Cn1cc(-c2nc3ccccc3[nH]2)c2ccccc21`, the z-score is reported as -1.41. `Cc1ccc(C(=O)O)cc1S(=O)(=O)N1CCC(C(=O)O)CC1` was tested, and the z-score was 0.299. `O=S(=O)(NCc1ccccc1)c1ccc(Cl)cc1` was tested, and the z-score was 2.77. With `O=C(NC(=S)NNC(=O)c1cccs1)c1ccc(Br)o1` the z-score was 4.37 (active). `Cc1cccc(-n2nc3c([n+]2[O-])CCc2nonc2-3)c1C` gave a z-score of -0.912. `COc1ccc(CN(C)CC(=O)NC(=O)NCc2ccccc2)cc1OC` was tested, and the z-score was 5.52 (active). In the case of `Cn1ncc(C#N)c1NC(=O)c1cc(-c2ccccc2Cl)on1`, the z-score is reported as 0.559. With `CN(C)S(=O)(=O)c1cccc(NC(=S)NN=C(Cc2ccccc2)Cc2ccccc2)c1` the z-score was 0.673. Compound `O=C(N/N=C/c1ccc(OC(=O)c2ccccc2)cc1)c1ccc(CN2CCOCC2)cc1` has a z-score of 0.54. `CCCn1nc(C(=O)OCC(=O)c2ccc3c(c2)NC(=O)CO3)c2ccccc2c1=O` gave a z-score of -1.71. `CC(OC(=O)c1cc2sccc2n1C)C(=O)NCc1ccc2c(c1)OCO2` (stereo not drawn) was tested, and the z-score was -0.018. In the case of `OCc1nc2ccccc2n1C/C=C/c1ccccc1`, the z-score is reported as 0.00864. Compound `COc1ccc(C(=O)C(c2ccccc2)N2CCOCC2)cc1` (stereo not drawn) has a z-score of 2.44. `COc1ccc2c(c1OC)C(=O)N1N=C(c3ccc(Br)cc3)CC21` (stereo not drawn) was tested, and the z-score was -1.04. With `Cc1ccc(-c2nc3cnccn3c2Nc2c(C)cccc2C)o1` the z-score was -0.399. In the case of `CN(C)S(=O)(=O)c1ccc(S(=O)(=O)NC2CCOC(C)(C)C2)cc1` (stereo not drawn), the z-score is reported as -1.16. `CCOC(=O)c1cnc2c(C)c(Cl)ccc2c1Nc1ccc(S(=O)(=O)Nc2ncccn2)cc1` was tested, and the z-score was 9.28 (active). In the case of `Cc1nc2sccn2c(=O)c1Br`, the z-score is reported as 0.0767. For `COC(=O)c1c(NC(=O)c2ccccc2N(C)S(=O)(=O)c2ccccc2)sc2c1CCCC2`, the z-score was -0.215. In the case of `O=P(OC1CCCCC1)(OC1CCCCC1)C(O)c1ccccc1` (stereo not drawn), the z-score is reported as -0.904. Work on `C=CCN(c1ccc(C(=O)NCCc2ccccc2)cc1)S(C)(=O)=O` yielded a z-score of -0.00787. Work on `O=C(CN1C(=O)CCS(=O)(=O)c2ccccc21)Nc1cccc(F)c1` yielded a z-score of -0.608. `COC(=O)CCC(=O)Nc1cccc(Cl)c1` was tested, and the z-score was -0.0969. Compound `Cc1cccc(-n2c(C)nc3cc(C(=O)NCc4ccc5c(c4)OCO5)ccc32)c1` has a z-score of 0.471. For `CSc1nc(Sc2ccc(Cl)cc2)c2ccccc2n1`, the z-score was 0.0499. With `Cc1cc2cc3c(cc2nc1SCc1ccc(C(=O)O)cc1)OCCO3` the z-score was -0.554. Compound `CC(=O)c1cccc(N(CC(=O)Nc2ccc(F)cc2)S(C)(=O)=O)c1` has a z-score of 2.52. `COc1ccc(Cc2nnc(N)s2)cc1` gave a z-score of -0.0129. Work on `Cc1cccc(NC(=O)CSc2nsc(SCC(=O)Nc3cccc(C)c3)c2C#N)c1` yielded a z-score of -0.0761. In the case of `COCCN1C(=O)C(=O)/C(=C(/O)c2ccc(S(=O)(=O)N3CCOCC3)cc2)C1c1ccc(C(C)C)cc1` (stereo not drawn), the z-score is reported as 0.0253. Compound `CCCNC(=O)c1cccc(COCC(F)(F)C(F)F)c1` has a z-score of -0.0567. Work on `NC(=O)c1c(NC(=O)CSc2nc3c(c(C(F)(F)F)n2)CCc2ccccc2-3)sc2c1CCCC2` yielded a z-score of -0.123. In the case of `Cc1c(NC(=O)C2CC=CCC2C(=O)O)c(=O)n(-c2ccccc2)n1C` (stereo not drawn), the z-score is reported as 2.16. In the case of `S=C1NCCOCCOCCOCCN1`, the z-score is reported as -0.259. `O=C(NNC(=O)c1cccs1)c1ccc(Br)o1` showed a z-score of -0.207.

Source: PubChem BioAssay AID488969 (Vanderbilt High Throughput Screening Facility, 2010)
